Results: PubChem BioAssay
Calls of active or inactive are those of the source. Rule as the data show it, unless noted: active = inhibition above about 80%; inactive = the rest.

Legend:
[1] = galactose survival enhancers in mitochondrial complex I cybrids – cell-based, galactose medium, ATP luminescence, primary screen (AID 1645843;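 active = z-score of at least 1.8 in each of two replicates, scored against plate mean and spread of sample wells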;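 also: positive z means more ATP and so rescue of galactose-driven cybrid death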); settings: complex I mutant cybrid cells, 72 h, stronger effect = higher value
[2] = growth inhibition, single agent or in combination, cell-based, chromothripsis tumors, cisplatin or BGB combos (AID 1671449); settings: LFS_MB_P medulloblastoma cells;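 also: cells exposed for 96 hours; 0% = vehicle DMSO and 100% = killing by high DMSO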
[3] = growth inhibition, single agent and combos, cell-based, chromothripsis tumors, cisplatin or BGB combos (AID 1671450); settings: HDN33 neuroblastoma cells, stronger effect = higher value;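 also: cells exposed to compound for four days; 0% = vehicle DMSO and 100% = cell killing by high DMSO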
[4] = growth inhibition, single agents and combos, ICB984, cell-based, cisplatin or BGB combos, synergistic combos for chromothripsis tumors (AID 1671451; call rule not given here;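 also: cells exposed for 96 hours before readout; 0% = vehicle DMSO and 100% = killing by high DMSO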); settings: ICB984 medulloblastoma cells, drug combinations, stronger effect = higher value
[5] = growth inhibition, single agents and combos, LFS_MB_1R, cell-based, cisplatin or BGB combos, synergistic combos for chromothripsis tumors (AID 1671452); settings: LFS_MB_1R medulloblastoma cells, stronger effect = higher value;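 also: cells exposed for 96 hours before readout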
[6] = growth inhibition, single agents and combos, HTB85, cell-based, BGB or cisplatin IC20 combos, synergistic combos for chromothripsis tumors (AID 1671453); settings: HTB85 osteosarcoma cells, drug combinations, stronger effect = higher value;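 also: cells exposed for 96 hours before readout; 0% = vehicle DMSO and 100% = high DMSO killing control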
[7] = growth inhibition, single agents and combos, CRL2098, cell-based, BGB or cisplatin IC20 combos, synergistic combos for chromothripsis tumors (AID 1671454); settings: CRL2098 osteosarcoma cells, drug combinations, stronger effect = higher value;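 also: cells exposed for 96 h before readout; 0% = vehicle DMSO and 100% = killing by high DMSO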
[8] = growth inhibition, single agents and combos, HD-MB03, cell-based, BGB or cisplatin IC20 combos, synergistic combos for chromothripsis tumors (AID 1671455; in the data active = inhibition above about 83%;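 also: 0% = vehicle DMSO and 100% = high DMSO as cytotoxic control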); settings: HD-MB03 medulloblastoma cells, stronger effect = higher value
[9] = growth inhibition, single agents and combos, UWB1.289, cell-based, BGB or cisplatin combos, synergistic combos for chromothripsis tumors (AID 1671456); settings: UWB1.289 ovarian carcinoma cells, stronger effect = higher value;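 also: cells exposed to compound for four days; 0% = vehicle DMSO and 100% = killing by high DMSO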
[10] = growth inhibition, single agents and combos, LFS_MB_2R, cell-based, cisplatin combos, synergistic combos for chromothripsis tumors (AID 1671457); settings: LFS_MB_2R medulloblastoma cells, stronger effect = higher value;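 also: cells exposed to compound for four days before readout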
[11] = growth inhibition, MDA-MB-436, cell-based, BGB or cisplatin combos, synergistic combos for chromothripsis tumors (AID 1671458; call rule not given here;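 also: cells exposed for 96 hours; 0% = vehicle DMSO and 100% = killing by high DMSO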); settings: MDA-MB-436 breast carcinoma growth inhibition, drug combinations, stronger effect = higher value
[12] = UWB1.289_BRCA1 ovarian cancer growth, cell-based, BGB or cisplatin combinations (AID 1671459); settings: UWB1.289 BRCA1 ovarian carcinoma, drug combinations, stronger effect = higher value
[13] = drug combination toxicity in non-malignant astrocytes – cell-based, BGB or cisplatin IC20 combos, cytotoxicity control for chromothriptic childhood tumor combination screen (AID 1671460); settings: Human astrocytes, viability inhibition, drug combinations, at 0.5 µM, stronger effect = higher value;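 also: cells exposed to compounds for 96 hours before viability readout; 0% = vehicle and 100% = killing control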
[14] = BT084 cell growth, single and combined drugs, ICGC_MB145, cisplatin and BGB IC40 combos (AID 1671461); settings: BT084 medulloblastoma cells, drug combinations, stronger effect = higher value;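 also: cells exposed to drugs for 96 hours; 0% = vehicle DMSO and 100% = high DMSO full killing control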
[15] = RCMB18 cell growth, single agent and combined, cisplatin and BGB IC40 combos (AID 1671462); settings: RCMB18 medulloblastoma cells, stronger effect = higher value;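 also: cells exposed to compound for four days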
[16] = CRL1545 cell growth, single agent and combined, cisplatin and BGB IC20 combos (AID 1671464); settings: CRL1545 osteosarcoma cells, stronger effect = higher value;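 also: cells exposed to compound for 96 hours before readout; 0% = vehicle DMSO and 100% = high DMSO killing control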
[17] = measured here: combination with BGB IC40, at 0.05 µM
[18] = measured here: with BGB IC20 combination, at 0.5 µM
[19] = measured here: with cisplatin IC20 combination, at 0.5 µM
[20] = measured here: combination with cisplatin, at 0.5 µM
[21] = measured here: combination with cisplatin, at 5 µM

Structure (SMILES): CCCn1cc(-c2ccnc(NCc3cn4cccc(C)c4n3)n2)c(C)n1
- z-score [1]: -1.07 (inactive)

Structure (SMILES): CN(C)Cc1cn(C2CCN(C(=O)C3CCCCCC3)CC2)nn1
- z-score [1]: -0.49 (inactive)

Structure (SMILES): COCCN(C)Cc1ccc(-c2nc(C)c(C)c(=O)[nH]2)cc1
- z-score [1]: -0.545 (inactive)

Structure (SMILES): CC(=O)C1(O)Cc2c(O)c3c(c(O)c2C(OC2CC(N)C(O)C(C)O2)C1)C(=O)c1ccccc1C3=O (stereo unspecified)
- inhibition ([2]; at 0.5 µM, stronger effect = higher value): -11.2% (inactive)
- inhibition ([2]; measured here: combination with BGB IC20, at 0.005 µM): -29.5%
- inhibition ([2]; measured here: combination with BGB IC40, at 0.005 µM): -38.8%
- inhibition [2, 17]: -19.5%
- inhibition ([2]; measured here: combination with cisplatin, at 0.5 µM, stronger effect = higher value): -31.3%
- inhibition ([2]; measured here: combination with cisplatin, at 5 µM, stronger effect = higher value): 125%
- inhibition ([3]; BGB combo, at 5 µM): 99.7%
- inhibition ([3]; at 0.5 µM): 98.4% (active)
- inhibition ([3]; cisplatin combo, at 5 µM): 99.9%
- inhibition [3, 18]: 97.4%
- inhibition [3, 19]: 98.5%
- inhibition ([3]; single agent, at 5 µM): 99.9%
- inhibition ([4]; BGB IC20 combo, at 0.005 µM): 97.5%
- inhibition ([4]; BGB IC40 combo, at 0.005 µM): 95.4%
- inhibition ([4]; BGB IC40 combo, at 0.05 µM): 100%
- inhibition ([4]; at 0.5 µM): -42.9% (inactive)
- inhibition ([4]; cisplatin combo, at 0.05 µM): 100%
- inhibition ([4]; cisplatin combo, at 0.5 µM): -43%
- inhibition ([4]; cisplatin combo, at 5 µM): -1.78%
- inhibition ([4]; measured here: 5 uM single agent, at 5 µM): -14.9%
- inhibition ([5]; at 0.5 µM): 102% (active)
- inhibition [5, 17]: 73.8%
- inhibition [5, 20]: 103%
- inhibition [5, 21]: 106%
- inhibition ([6]; at 0.5 µM): 99.6% (active)
- inhibition ([6]; measured here: with BGB IC20, at 0.5 µM): 99.4%
- inhibition ([6]; measured here: with BGB IC20, at 5 µM): 99.7%
- inhibition ([6]; measured here: with cisplatin IC20, at 0.5 µM): 99.8%
- inhibition ([6]; measured here: with cisplatin IC20, at 5 µM): 99.8%
- inhibition ([6]; single agent, at 5 µM): 99.9%
- inhibition ([7]; at 0.5 µM): 98.6% (active)
- inhibition ([7]; measured here: combination with BGB at IC20, at 0.5 µM): 98%
- inhibition ([7]; measured here: combination with cisplatin at IC20, at 0.5 µM): 98.6%
- inhibition ([8]; at 0.5 µM): 94.5% (active)
- inhibition ([8]; measured here: combo with BGB at IC20, at 0.5 µM): 89.5%
- inhibition ([8]; measured here: combo with cisplatin at IC20, at 0.5 µM): 99.8%
- inhibition ([9]; at 0.5 µM): 83.1% (active)
- inhibition ([9]; measured here: inhibition with BGB combination, at 0.05 µM): 40.5%
- inhibition ([9]; measured here: inhibition with cisplatin combination, at 0.05 µM): 51.2%
- inhibition ([10]; at 0.5 µM): 75.6% (inactive)
- inhibition [10, 20]: 88%
- inhibition [10, 21]: 102%
- inhibition ([11]; at 0.5 µM): 76.4% (inactive)
- inhibition ([11]; measured here: BGB combination, at 0.5 µM): 65.8%
- inhibition ([11]; measured here: BGB combination, at 5 µM): 72.7%
- inhibition ([11]; measured here: cisplatin combination, at 0.5 µM): 82.9%
- inhibition ([11]; measured here: cisplatin combination, at 5 µM): 92.7%
- inhibition ([12]; BGB combination, concentration series, at 5 µM): 101%
- inhibition ([12]; at 0.5 µM): 89% (active)
- inhibition ([12]; cisplatin combination, concentration series, at 5 µM): 97.8%
- inhibition [13]: 89.9% (active)
- inhibition ([13]; measured here: combo with BGB IC20): 84%
- inhibition ([13]; measured here: combo with cisplatin IC20): 91.6%
- inhibition ([14]; at 0.5 µM): 13.8% (inactive)
- inhibition ([14]; cisplatin combination, at 0.5 µM): -40.7%
- inhibition ([14]; cisplatin combination, at 5 µM): 77.4%
- inhibition ([14]; measured here: BGB IC40 combination 0.05 uM, at 0.05 µM): -4.42%
- inhibition ([14]; single agent, at 5 µM): 81.6%
- inhibition ([15]; at 0.5 µM): 75.2% (inactive)
- inhibition ([15]; cisplatin combo, at 5 µM): 89.9%
- inhibition ([15]; measured here: BGB IC40 combination, at 0.05 µM): 34.7%
- inhibition [15, 20]: 76.4%
- inhibition ([15]; single agent, at 5 µM): 94.4%
- inhibition ([16]; at 0.5 µM): 99.1% (active)
- inhibition [16, 18]: 98.7%
- inhibition [16, 19]: 99.3%
- inhibition ([16]; single agent, at 0.05 µM): 99.4%
- inhibition ([16]; single agent, at 5 µM): 99.9%
